Reference: the supplement of paper PMC11417369
± gives the standard deviation of the averaged measurements. The full ranking holds about 25,000 sequences; the median of “ln(normalized median fluorescence intensity)” is about 8.9, and the highest 2% start at about 10. Only a selection was taken, and the highest values are over-represented in it overall.

These sequences were tested on PfAP2-LT AP2 domain (GST-tagged) (assay: gcPBM binding intensity (ln(normalized median fluorescence intensity)); higher = stronger DNA binding).
How it was run: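 Alexa488 anti-GST antibody, scanned at 488 nm, detected GST-tagged P. falciparum DNA-binding domains that had been expressed in E. coli and incubated for 1 h on an Agilent 4 × 180k array. The array carried primer-extended double-stranded 36-bp intergenic genomic probes and negative controls. Binding intensity is the highest Masliner-normalised natural-log median intensity across replicate spots of either orientation of each probe.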

Row | Sequence | gcPBM binding intensity (ln)
1 | ATGTTGTACAGACACACACACAAAAAAAAAATAAAA [CACACA_site7184] | 9.46 ± 0.56
2 | ACCAAATCATATATAGCACACAAATTCTTTATTATT [CACACA_site8911] | 8.94 ± 0.38
3 | CATATATACACATACACACACACACGGACACGCACA [CACACA_site6910] | 10.07 ± 0.085
4 | ACAATAAAAATTTATGCATGTGAATTGAAAAAAAAA [TGCATGCA_site1037] | 8.72 ± 0.48
5 | GGACTATACAGTTATACACACACATATATATATAAT [CACACA_site7991] | 9.6 ± 0.4
6 | CCATAAAAAGGATACACACACACACCGACATATATA [CACACA_site4653] | 10.2 ± 0.23
7 | ATATATTTCAAAGGGGTGCAGGCATATTTAAGCAAA | 8.69 ± 0.49
8 | ATTATAATTATTTTGTTGCACTATTTTTGTAGGCCA [GTGCAC_site9734] | 8.8 ± 0.49
9 | AACATATATAATATTTGTACTTATATACAAAATATG [XGTACX_site7502] | 8.64 ± 0.4
10 | AATATTCTATATGATACATGCATGATGGAATAAAAA [TGCATGCA_site980] | 8.93 ± 0.3
11 | TTGGCATACAGACACACACACACACGCCCACATATA [CACACA_site6425] | 10.1 ± 0.38
12 | AATGTGTAGACACGCACACACAAAAAAATATTTATA [CACACA_site7384] | 9.59 ± 0.36
13 | ATAAAACAAAGACACACACACATACACAAAAAAAAA [CACACA_site7752] | 9.99 ± 0.42
14 | CACGCATACAGACACACACACACACCCATATATATA [CACACA_site636] | 10.2 ± 0.37
15 | TAAACACCCATATAAACACACATATAAACACCCATA [CACACA_site5382] | 9.4 ± 0.21
16 | AAAAATGAGAAACACACACACATATATATATATATA [CACACA_site2228] | 9.94 ± 0.19

Row | Sequence | gcPBM binding intensity (ln)
17 | AAAAAAAAAATATACACACACACATACACATAAATA [CACACA_site3808] | 9.92 ± 0.21
18 | TGTATGTCTTTATTTTGTACACAATATAAAAAATTA [XGTACX_site5441] | 8.51 ± 0.38
19 | ATATATATAAAACACACACACAAAAAAAATAAAGAC [CACACA_site117] | 10.1 ± 0.28
20 | ATTATAGACACGCGCACACACAACAAAAAAAAAAAA [CACACA_site9180] | 9.73 ± 0.61
21 | AAAAAAAAAAAAAAAAAAAAAAAAACAATGAATTTA [GTGCAC_negctrl_site698] | 8.82 ± 0.19
22 | AAATTATAATTAGGAACACACATATATATATATATA [CACACA_site3098] | 9.78 ± 0.29
23 | AAAAAAAAAAAACATACACACATACATACATATATA [CACACA_site8222] | 9.26 ± 0.35
24 | TTTTTTTCTTGTTTTAAATAATATACTGGAAAAAAA [CACACA_negctrl_site585] | 7.88 ± 0.33
25 | AAATTTATAAAGAACACACACATATATATATATATA [CACACA_site48] | 10 ± 0.21
26 | GTTTAGATAAAAGGGCGTACATCTATTTTTGACTAA [XGTACX_site7170] | 8.62 ± 0.36
27 | ATAATATGAAAACACACACACACACTAATAAAAAAA [CACACA_site8617] | 10.3 ± 0.16
28 | TATACTCAGAAACACACACACACACCCAAAAAAAAA [CACACA_site4434] | 10.1 ± 0.35
29 | AAAAAAAAAATACATACACACACACCCACCCATATA [CACACA_site9187] | 10.18 ± 0.021
30 | TAAAATATAAAACACACACACATATATATATATATT [CACACA_site224] | 9.72 ± 0.11
31 | CATACATACAGACACACACACATATTTATATTTATA [CACACA_site6172] | 9.9 ± 0.41
32 | CAAACAAATTGTGAAACACACATATATATATATATA [CACACA_site2001] | 9.81 ± 0.057
